HEK293 tox: qHTS of GLP-1 Receptor Inverse Agonists: Cytotox Screen; HEK293 cAMP-luciferase reporter cells, luminescence, 24 h; Potency, µM (titrated, usually from 38.3 µM), for inactives: at the highest dose activity change, negative = inhibition, actives largely listed as inhibitors; 410,000 tested, 0.13% active; AID 624418, 2012;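 also: loss of luciferase light is scored as toxicity; potency is read from the fitted curve at half-maximal effect; % is scaled to controls: 0 for no effect and ±100 for the full control effect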
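Quantitative HTS format, 1536 wells, 200 cells/uL seeded. Compounds: 23 nL, 24 h, 37 °C. Detection: luciferase reagent, luminescence at 12 min RT; decreased signal taken as cytotoxic.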
GLP-1R inv ag: qHTS of GLP-1 Receptor Inverse Agonists (Inhibition Mode) | Glucagon-like peptide 1 receptor (Homo sapiens), P43220 | HEK293 GLP-1R CRE-luciferase, luminescence, 24 h; GLP-1R form is constitutively active | 410,000 tested, 1.6% active | Potency, µM (top dose mostly 38.3 µM), for the others: at the top dose activity change, negative = inhibition, most hits filed as inhibitors; also: potency is read from the fitted curve at half-maximal effect; % is scaled to controls: 0 for no effect and ±100 for the full control effect; nearly all actives have a fitted effect of over 55% in size
Target sequence (P43220 whole entry, looked up): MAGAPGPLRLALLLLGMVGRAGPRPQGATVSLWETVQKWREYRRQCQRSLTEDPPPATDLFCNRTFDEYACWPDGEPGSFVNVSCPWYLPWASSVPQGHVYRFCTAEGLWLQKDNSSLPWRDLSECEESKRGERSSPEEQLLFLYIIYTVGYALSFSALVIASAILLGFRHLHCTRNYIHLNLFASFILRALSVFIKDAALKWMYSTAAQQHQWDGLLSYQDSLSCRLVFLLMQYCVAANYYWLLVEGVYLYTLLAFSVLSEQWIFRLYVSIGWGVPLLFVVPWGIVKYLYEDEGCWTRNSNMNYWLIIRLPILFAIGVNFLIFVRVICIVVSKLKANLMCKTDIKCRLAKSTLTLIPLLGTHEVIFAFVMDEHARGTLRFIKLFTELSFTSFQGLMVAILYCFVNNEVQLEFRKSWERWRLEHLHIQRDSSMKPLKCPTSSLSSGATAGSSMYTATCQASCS
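Constitutively active GLP-1R drives a cAMP-responsive luciferase in stably transfected HEK293 cells; test compounds are added after overnight (12 h) attachment and left 24 hr, and signal loss in luminescence marks inhibition.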
TRHR enhancer: qHTS for Small Molecule Agonists and Allosteric Enhancers of Human TRH Receptor: Primary Screen for Enhancers | Thyrotropin-releasing hormone receptor (Homo sapiens), P34981 | TRHR cells, fluo-8 calcium fluorescence, EC20 TRH enhancement | enhancement, % at 2 µM | 360,000 tested, 0.66% active | AID 493056, 2011; in the data active = enhancement above about 30%; also: 0% is about no effect
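TRHR-expressing cells loaded with fluo-8 calcium dye were read kinetically (ex 480/em 530) during compound addition, then stimulated with an EC20 of TRH (10 nM final). Enhancement of the Gq-mediated intracellular calcium response was scored.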
GLP-1R agonist: qHTS of GLP-1 Receptor Agonists. Glucagon-like peptide 1 receptor (Homo sapiens), P43220. HEK293 GLP-1R CRE-luciferase, luminescence, 4-6 h; cells express a hypersensitive GLP-1R form. 380,000 tested, 0.007% active. AID 624172, 2012. Potency, µM (highest dose often 45.6 µM), inactives show top-dose activation, most hits filed as activators; also: potency is read from the fitted curve at half-maximal effect; % of control where 0% means no effect
PTHR1 ag: qHTS for PTHR1 Agonists: Primary Screen; 410,000 tested, 0.075% active; Potency, µM (doses to about 115 µM), without a hit: at the top dose activation, hits mostly activators; HEK293 GP2 PTHR1 cells, GloSensor cAMP luminescence, 1 h; Parathyroid hormone/parathyroid hormone-related peptide receptor (Homo sapiens), Q03431; also: potency is read from the fitted curve at half-maximal effect; nearly all actives have a fitted effect of over 55% in size
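HEK-293-derived GP2 cells expressing PTHR1 and a GloSensor cAMP reporter, 3,000/well, plated overnight, given luciferin plus IBMX (each 0.5 mM as added) for 1 h at 37 °C, then compound for 1 h at 37 °C. Luminescence was read after 15 min at room temperature.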
TRHR ag: qHTS for Small Molecule Agonists and Allosteric Enhancers of Human TRH Receptor: Primary Screen for Agonists; TRHR cells, calcium flux fluo-8, FDSS agonist mode; activation, % at 2 µM; 360,000 tested, 0.18% active; AID 493084, 2011; in the data active = activation above about 30%; also: 0% is about no effect
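TRHR-expressing cells loaded with fluo-8 calcium dye; 23 nL library compound pin-transferred, kinetic FDSS fluorescence (Ex 480/Em 530) recorded about 180 s for agonist-induced calcium release, before a 10 nM TRH EC20 addition for potentiator mode.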
An asterisk follows results filed as active; [ ] = dose if it differs, or a comment. Only some compounds are listed: those with a hit (about 2.4% of all), similar ones and a draw of the others. Unless noted, calls follow the shape of the dose curve; as a rule, active = well fitted curve in the direction sought with a large enough effect; inconclusive = small, poorly fitted or top-dose-only effect, or another doubt; inactive = no such curve, though single readings can be large; an effect the other way counts as inactive or inconclusive.

Cc1ccc(CNS(=O)(=O)NCc2ccccc2)cc1 was read as HEK293 tox 2.5%, GLP-1R inv ag 7.8%, TRHR enhancer 37.8*, GLP-1R agonist -1.1%, PTHR1 ag 16.2% and TRHR ag -0.6.
For CCCN(CCC)c1ccc(/C=C/c2ccc3cc(OCC)ccc3n2)cc1 the results were HEK293 tox 28.1%, GLP-1R inv ag inconclusive, TRHR enhancer -3.7, GLP-1R agonist -0.1%, PTHR1 ag -33.9% and TRHR ag 35.1*.
For Cc1ccccc1OCC(O)CN1CCN(CC(O)COc2ccccc2C)CC1 (stereo not given) the results were HEK293 tox -6.1%, GLP-1R inv ag 8.91µM*, TRHR enhancer -2.0, GLP-1R agonist -2.4%, PTHR1 ag -24.8% and TRHR ag -0.1.
Screening CCCC1OC23CCCCC2C(C#N)(C(=N)O3)C1(C#N)C#N (stereo not given) returned HEK293 tox 76.8%, GLP-1R inv ag 5.7%, TRHR enhancer -0.5, GLP-1R agonist 6.4%, PTHR1 ag -10.4%[57.5 µM] and TRHR ag 1.1.
Cc1oc(-c2ccc(C(=O)NCc3ccccc3)cc2)nc1CN1CCc2ccccc21 was read as HEK293 tox -5.7%, GLP-1R inv ag 10µM*, TRHR enhancer -4.7, PTHR1 ag -16.9% and TRHR ag 0.0.
Screening O=C(/C=C/c1ccc([N+](=O)[O-])cc1)NCc1ccccn1 returned HEK293 tox 15.2%, GLP-1R inv ag 9.3%, TRHR enhancer -3.3, GLP-1R agonist 6.8%, PTHR1 ag inactive and TRHR ag 0.2.
For CCOc1ccc(-c2c(C(=O)N/N=C/c3ccco3)nnn2-c2nonc2N)cc1 the results were HEK293 tox -13.9%, GLP-1R inv ag 1.2%, TRHR enhancer 6.1, GLP-1R agonist 0.5%, PTHR1 ag -37.9% and TRHR ag -0.5.
For COc1ccccc1NC(=O)c1c(Nc2ccccc2C)sc(C(=O)Nc2cccc(Cl)c2)c1N the results were HEK293 tox inconclusive, GLP-1R inv ag 4.47µM*, TRHR enhancer 3.9, GLP-1R agonist -18.8%, PTHR1 ag -7.9% and TRHR ag -0.8.
Screening COc1cccc(NS(=O)(=O)c2ccc3c(c2)NC(=O)C(C)S3)c1 (stereo not given) returned HEK293 tox 0.0%, GLP-1R inv ag -14.6%, TRHR enhancer -5.1, GLP-1R agonist 5.6%, PTHR1 ag -30.9% and TRHR ag 0.1.
`O=C(/C=C/c1ccc([N+](=O)[O-])cc1)Nc1ncc([N+](=O)[O-])s1` gave HEK293 tox inconclusive, GLP-1R inv ag 12.6µM*, TRHR enhancer -4.8, GLP-1R agonist -13.8%, PTHR1 ag -31.1% and TRHR ag 2.5.
For Cc1ccc(S(=O)(=O)N(C)C)cc1NC(=O)COC(=O)/C(=C/c1ccc(F)cc1)c1cccs1 the results were HEK293 tox -9.2%, GLP-1R inv ag 10µM*, TRHR enhancer 1.4, GLP-1R agonist -1.1%, PTHR1 ag -6.8% and TRHR ag 0.0.
`COc1ccccc1Oc1ccc(S(=O)(=O)NCc2ccccn2)cc1` gave HEK293 tox -34.7%, GLP-1R inv ag 0.0%, TRHR enhancer 6.0, GLP-1R agonist 8.9%, PTHR1 ag -24.7%[57.5 µM] and TRHR ag -0.4.
For CCOC(=O)N1CCN(C(=S)NC2CCCC2)CC1 the results were HEK293 tox 2.1%, GLP-1R inv ag -3.7%, TRHR enhancer 32.6*, GLP-1R agonist 1.1%, PTHR1 ag 0.0% and TRHR ag 0.2.
For CCc1nc2c(cnn2-c2ccc(Cl)cc2)c(=O)n1-c1ccc(OC)cc1 the results were HEK293 tox -8.0%, GLP-1R inv ag 11.2µM*, TRHR enhancer -4.2, GLP-1R agonist 2.5%, PTHR1 ag -10.6%[57.5 µM] and TRHR ag 0.1.
Screening COc1ccc2c(c1)C1=NN(/C(C)=C/C(C)=O)C(c3ccc(F)cc3)C1CC2 (stereo not given) returned HEK293 tox 19.8%, GLP-1R inv ag 0.0%, TRHR enhancer -1.1, GLP-1R agonist 8.9%, PTHR1 ag -70.0% and TRHR ag -0.3.
Screening Cc1cc(C)c(S(=O)(=O)Nc2ccc(-c3ccc(N4CCC(C)CC4)nn3)cc2)cc1C returned HEK293 tox -16.9%, GLP-1R inv ag inconclusive, TRHR enhancer 5.1, PTHR1 ag -5.7% and TRHR ag 0.5.
For Cc1ccc(S(=O)(=O)N2CCN(C(=O)CSc3ccc(F)cc3)CC2)cc1 the results were HEK293 tox 6.3%, GLP-1R inv ag 10.3%, TRHR enhancer -0.5, GLP-1R agonist 17.6%, PTHR1 ag -12.8% and TRHR ag 0.2.
`CC(C)NCC(O)Cn1c2c(c3ccccc31)CCc1c-2cnn1-c1ccccc1` (stereo not given) gave HEK293 tox inconclusive, GLP-1R inv ag 10µM*, TRHR enhancer 22.9, GLP-1R agonist -36.4%, PTHR1 ag -11.1% and TRHR ag 1.6.
CCOc1ccc(NS(=O)(=O)c2cc(NC(=O)CCC(=O)c3cccs3)ccc2Cl)cc1 was read as HEK293 tox -30.2%, GLP-1R inv ag 10µM*, TRHR enhancer -2.9, GLP-1R agonist 11.0%, PTHR1 ag inactive and TRHR ag 0.6.
For OC(CNCCc1ccc(Cl)cc1)COc1ccc2ccccc2c1 (stereo not given) the results were HEK293 tox inconclusive, GLP-1R inv ag inconclusive, TRHR enhancer -2.1, GLP-1R agonist 6.6%, PTHR1 ag inactive and TRHR ag 1.0.
`Cc1ccc([C@@H]2CC=C(C(=O)O)[C@H](c3ccc(Br)cc3)N2S(=O)(=O)c2ccccc2C)cc1` gave HEK293 tox -11.2%, GLP-1R inv ag 11.2µM*, GLP-1R agonist -0.8% and PTHR1 ag -35.5%.
`COC(=O)c1c(C)[nH]c(C(=O)OC(C)C(=O)N2CCOCC2)c1C` (stereo not given) gave HEK293 tox -2.2%, GLP-1R inv ag 11.1%, TRHR enhancer -6.3, GLP-1R agonist -2.6%, PTHR1 ag inactive and TRHR ag 0.5.
`CCCCOc1ccc(C(=O)NCCS(=O)(=O)N2CCN(c3ccc(F)cc3)CC2)cc1` gave HEK293 tox -3.5%, GLP-1R inv ag 0.2%, TRHR enhancer -8.8, PTHR1 ag inactive and TRHR ag 0.2.
Screening CCCCNC(=O)c1ccc(N2CCC3(CC2)OCCO3)c([N+](=O)[O-])c1 returned HEK293 tox 8.8%[1.53 µM], GLP-1R inv ag -20.2%, TRHR enhancer 0.7, GLP-1R agonist 6.3%, PTHR1 ag inactive and TRHR ag -0.1.
